The target in assay [1] is T1, Ephrin type-B receptor 1 (Homo sapiens) (UniProt P54762).
T1 sequence (whole entry): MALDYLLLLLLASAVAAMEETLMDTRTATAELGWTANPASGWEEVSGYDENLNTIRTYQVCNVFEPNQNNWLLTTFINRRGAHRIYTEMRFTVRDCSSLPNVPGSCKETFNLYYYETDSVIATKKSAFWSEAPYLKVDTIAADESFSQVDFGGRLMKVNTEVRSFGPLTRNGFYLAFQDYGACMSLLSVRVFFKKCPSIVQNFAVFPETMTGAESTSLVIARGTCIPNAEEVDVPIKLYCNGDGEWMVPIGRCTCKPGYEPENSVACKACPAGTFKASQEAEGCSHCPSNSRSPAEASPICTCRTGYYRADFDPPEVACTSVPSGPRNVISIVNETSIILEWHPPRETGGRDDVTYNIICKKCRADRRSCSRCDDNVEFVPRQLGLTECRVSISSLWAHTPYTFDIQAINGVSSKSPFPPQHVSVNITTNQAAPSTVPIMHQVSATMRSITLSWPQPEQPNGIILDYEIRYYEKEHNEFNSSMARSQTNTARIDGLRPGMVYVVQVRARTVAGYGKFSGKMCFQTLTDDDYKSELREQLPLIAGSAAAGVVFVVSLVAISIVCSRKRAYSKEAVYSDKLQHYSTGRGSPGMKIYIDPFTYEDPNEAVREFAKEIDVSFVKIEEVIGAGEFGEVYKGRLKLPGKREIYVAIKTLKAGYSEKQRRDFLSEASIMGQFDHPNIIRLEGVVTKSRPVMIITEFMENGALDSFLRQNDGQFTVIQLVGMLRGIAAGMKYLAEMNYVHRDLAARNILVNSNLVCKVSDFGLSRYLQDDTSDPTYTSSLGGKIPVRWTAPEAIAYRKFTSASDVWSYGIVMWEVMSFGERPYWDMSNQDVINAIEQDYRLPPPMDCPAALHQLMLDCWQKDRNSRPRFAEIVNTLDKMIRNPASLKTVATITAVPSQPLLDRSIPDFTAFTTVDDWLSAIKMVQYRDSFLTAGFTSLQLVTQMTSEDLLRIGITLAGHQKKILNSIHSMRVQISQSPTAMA
To be noted: at 10 µM.

The target in assay [2] is T2, Ephrin type-B receptor 2 (Homo sapiens) (UniProt P29323).
T2 sequence (whole entry): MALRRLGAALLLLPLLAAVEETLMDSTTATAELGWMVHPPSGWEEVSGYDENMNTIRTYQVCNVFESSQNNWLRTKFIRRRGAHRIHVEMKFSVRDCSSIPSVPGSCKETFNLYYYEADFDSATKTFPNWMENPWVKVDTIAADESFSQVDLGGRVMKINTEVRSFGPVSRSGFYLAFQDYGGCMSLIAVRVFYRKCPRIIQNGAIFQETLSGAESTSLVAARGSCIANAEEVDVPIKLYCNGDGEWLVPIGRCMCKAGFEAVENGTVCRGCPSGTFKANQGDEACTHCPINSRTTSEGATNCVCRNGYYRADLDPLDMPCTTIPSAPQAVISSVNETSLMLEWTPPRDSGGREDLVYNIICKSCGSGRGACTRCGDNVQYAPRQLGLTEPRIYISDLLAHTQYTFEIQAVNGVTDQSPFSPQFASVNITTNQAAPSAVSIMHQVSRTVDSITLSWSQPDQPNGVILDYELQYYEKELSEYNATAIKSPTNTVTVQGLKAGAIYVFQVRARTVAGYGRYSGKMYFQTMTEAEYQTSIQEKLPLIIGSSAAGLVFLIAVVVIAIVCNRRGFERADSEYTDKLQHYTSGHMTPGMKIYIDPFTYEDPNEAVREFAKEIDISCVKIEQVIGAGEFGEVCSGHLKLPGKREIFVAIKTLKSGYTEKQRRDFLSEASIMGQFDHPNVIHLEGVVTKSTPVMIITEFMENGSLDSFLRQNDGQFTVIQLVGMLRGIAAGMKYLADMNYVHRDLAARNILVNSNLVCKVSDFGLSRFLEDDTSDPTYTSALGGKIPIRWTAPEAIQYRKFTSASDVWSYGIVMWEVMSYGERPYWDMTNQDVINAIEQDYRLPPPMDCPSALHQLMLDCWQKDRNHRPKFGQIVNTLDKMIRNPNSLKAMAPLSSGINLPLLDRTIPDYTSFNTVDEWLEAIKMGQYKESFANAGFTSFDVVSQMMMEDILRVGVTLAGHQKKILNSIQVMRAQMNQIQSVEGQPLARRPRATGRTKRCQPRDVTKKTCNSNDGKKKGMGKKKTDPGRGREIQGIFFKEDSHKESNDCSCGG
Particulars: at 1 µM; call rule not given here.

Assay [3] concerns the target T2, Ephrin type-B receptor 2 (Homo sapiens). To be noted: at 10 µM.
Assay [4] deals with T3, Ephrin type-B receptor 3 (Homo sapiens) (UniProt P54753).
T3 sequence (whole entry): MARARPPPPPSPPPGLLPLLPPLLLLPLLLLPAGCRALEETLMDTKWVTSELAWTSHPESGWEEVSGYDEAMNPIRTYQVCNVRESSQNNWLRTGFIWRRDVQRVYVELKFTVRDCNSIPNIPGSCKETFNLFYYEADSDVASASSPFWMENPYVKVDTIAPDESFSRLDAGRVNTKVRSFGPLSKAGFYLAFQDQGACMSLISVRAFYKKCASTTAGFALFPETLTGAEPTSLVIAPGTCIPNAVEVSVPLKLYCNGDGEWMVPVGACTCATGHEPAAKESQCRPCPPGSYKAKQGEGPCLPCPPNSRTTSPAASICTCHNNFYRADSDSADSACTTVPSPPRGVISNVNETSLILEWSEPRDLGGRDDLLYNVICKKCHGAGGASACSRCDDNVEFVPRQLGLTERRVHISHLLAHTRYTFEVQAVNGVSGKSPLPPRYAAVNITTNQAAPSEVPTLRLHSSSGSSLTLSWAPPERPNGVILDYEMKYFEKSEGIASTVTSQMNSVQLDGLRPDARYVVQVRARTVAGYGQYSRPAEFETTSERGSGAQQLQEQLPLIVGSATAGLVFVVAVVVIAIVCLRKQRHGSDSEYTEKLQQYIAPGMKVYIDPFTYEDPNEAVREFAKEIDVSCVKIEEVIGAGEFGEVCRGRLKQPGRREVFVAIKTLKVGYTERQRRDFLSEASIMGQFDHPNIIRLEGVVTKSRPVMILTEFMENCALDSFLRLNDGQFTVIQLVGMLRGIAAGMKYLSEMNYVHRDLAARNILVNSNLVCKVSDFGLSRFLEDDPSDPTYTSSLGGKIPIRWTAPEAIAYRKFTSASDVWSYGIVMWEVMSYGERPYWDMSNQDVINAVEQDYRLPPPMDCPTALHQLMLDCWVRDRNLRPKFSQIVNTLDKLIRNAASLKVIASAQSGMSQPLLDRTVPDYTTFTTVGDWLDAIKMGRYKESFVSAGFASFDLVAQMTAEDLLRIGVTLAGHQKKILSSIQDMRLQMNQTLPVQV
Particulars: at 1 µM.

Assay [5] addresses T3, Ephrin type-B receptor 3 (Homo sapiens). To be noted: at 10 µM.
Assay [6] has as its target T4, Ephrin type-B receptor 4 (Homo sapiens) (UniProt P54760).
T4 sequence (whole entry): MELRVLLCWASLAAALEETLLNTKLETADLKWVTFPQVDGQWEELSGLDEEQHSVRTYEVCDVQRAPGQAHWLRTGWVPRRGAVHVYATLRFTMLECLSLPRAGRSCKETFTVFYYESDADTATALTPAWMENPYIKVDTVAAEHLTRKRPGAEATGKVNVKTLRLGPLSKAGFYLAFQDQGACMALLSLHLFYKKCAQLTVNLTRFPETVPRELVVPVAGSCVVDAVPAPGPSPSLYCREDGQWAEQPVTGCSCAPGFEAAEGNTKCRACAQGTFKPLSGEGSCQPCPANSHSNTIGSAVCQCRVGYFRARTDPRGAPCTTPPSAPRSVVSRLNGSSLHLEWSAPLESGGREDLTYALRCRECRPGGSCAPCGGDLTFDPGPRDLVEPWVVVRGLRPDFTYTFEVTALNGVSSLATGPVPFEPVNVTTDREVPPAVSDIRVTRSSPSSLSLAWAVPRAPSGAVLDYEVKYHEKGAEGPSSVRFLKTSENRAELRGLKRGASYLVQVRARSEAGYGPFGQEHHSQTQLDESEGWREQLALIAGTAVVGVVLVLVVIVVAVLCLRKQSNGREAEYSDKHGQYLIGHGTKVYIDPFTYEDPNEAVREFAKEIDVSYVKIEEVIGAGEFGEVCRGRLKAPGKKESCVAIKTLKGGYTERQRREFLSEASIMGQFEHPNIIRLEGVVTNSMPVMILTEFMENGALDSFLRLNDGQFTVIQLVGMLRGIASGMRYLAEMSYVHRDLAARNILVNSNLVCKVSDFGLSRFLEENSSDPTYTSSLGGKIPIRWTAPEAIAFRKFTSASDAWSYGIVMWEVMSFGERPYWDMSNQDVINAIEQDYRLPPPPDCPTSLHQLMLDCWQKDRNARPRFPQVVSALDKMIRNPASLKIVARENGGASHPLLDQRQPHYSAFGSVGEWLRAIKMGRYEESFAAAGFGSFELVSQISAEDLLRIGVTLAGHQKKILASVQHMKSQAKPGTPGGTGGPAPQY
Particulars: at 1 µM.

In assay [7] the target is T4, Ephrin type-B receptor 4 (Homo sapiens). Particulars: at 10 µM.
Assay [8] addresses Receptor tyrosine-protein kinase erbB-4 (Homo sapiens) (UniProt Q15303). Particulars: at 1 µM.
For assay [9] the target is unchanged. To be noted: at 10 µM.
Assay [10] deals with Focal adhesion kinase 1 (Homo sapiens) (UniProt Q05397). Particulars: at 1 µM.
Focal adhesion kinase 1 (Homo sapiens), sequence (Q05397 2-1052 limits assumed): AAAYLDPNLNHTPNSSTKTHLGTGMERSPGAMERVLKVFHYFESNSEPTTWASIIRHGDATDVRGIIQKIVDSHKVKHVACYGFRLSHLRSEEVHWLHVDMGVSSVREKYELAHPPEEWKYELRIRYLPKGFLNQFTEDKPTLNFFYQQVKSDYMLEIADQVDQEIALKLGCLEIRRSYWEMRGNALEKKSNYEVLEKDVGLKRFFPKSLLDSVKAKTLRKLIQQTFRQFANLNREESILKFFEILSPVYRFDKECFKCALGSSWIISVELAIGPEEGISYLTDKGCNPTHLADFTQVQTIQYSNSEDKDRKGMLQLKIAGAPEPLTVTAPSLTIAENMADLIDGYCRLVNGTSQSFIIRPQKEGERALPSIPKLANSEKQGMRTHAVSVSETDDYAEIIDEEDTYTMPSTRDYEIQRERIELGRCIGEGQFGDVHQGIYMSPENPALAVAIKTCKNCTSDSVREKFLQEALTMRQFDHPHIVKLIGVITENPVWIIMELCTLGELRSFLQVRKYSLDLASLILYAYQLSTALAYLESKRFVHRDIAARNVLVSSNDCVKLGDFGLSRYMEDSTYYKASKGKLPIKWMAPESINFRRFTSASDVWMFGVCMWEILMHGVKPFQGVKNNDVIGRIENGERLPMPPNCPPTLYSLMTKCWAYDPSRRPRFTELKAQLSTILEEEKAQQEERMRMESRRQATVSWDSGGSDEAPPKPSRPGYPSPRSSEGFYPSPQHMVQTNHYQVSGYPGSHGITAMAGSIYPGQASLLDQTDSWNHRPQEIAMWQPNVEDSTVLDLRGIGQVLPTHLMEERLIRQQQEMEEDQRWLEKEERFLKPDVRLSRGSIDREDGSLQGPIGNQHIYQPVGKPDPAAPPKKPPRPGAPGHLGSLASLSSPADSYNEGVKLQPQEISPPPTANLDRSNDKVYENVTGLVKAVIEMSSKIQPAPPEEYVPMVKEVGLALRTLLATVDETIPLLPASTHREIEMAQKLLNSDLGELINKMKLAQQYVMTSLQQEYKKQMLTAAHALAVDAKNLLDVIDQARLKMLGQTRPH

Receptor tyrosine-protein kinase erbB-4 (Homo sapiens), sequence (Q15303 whole entry): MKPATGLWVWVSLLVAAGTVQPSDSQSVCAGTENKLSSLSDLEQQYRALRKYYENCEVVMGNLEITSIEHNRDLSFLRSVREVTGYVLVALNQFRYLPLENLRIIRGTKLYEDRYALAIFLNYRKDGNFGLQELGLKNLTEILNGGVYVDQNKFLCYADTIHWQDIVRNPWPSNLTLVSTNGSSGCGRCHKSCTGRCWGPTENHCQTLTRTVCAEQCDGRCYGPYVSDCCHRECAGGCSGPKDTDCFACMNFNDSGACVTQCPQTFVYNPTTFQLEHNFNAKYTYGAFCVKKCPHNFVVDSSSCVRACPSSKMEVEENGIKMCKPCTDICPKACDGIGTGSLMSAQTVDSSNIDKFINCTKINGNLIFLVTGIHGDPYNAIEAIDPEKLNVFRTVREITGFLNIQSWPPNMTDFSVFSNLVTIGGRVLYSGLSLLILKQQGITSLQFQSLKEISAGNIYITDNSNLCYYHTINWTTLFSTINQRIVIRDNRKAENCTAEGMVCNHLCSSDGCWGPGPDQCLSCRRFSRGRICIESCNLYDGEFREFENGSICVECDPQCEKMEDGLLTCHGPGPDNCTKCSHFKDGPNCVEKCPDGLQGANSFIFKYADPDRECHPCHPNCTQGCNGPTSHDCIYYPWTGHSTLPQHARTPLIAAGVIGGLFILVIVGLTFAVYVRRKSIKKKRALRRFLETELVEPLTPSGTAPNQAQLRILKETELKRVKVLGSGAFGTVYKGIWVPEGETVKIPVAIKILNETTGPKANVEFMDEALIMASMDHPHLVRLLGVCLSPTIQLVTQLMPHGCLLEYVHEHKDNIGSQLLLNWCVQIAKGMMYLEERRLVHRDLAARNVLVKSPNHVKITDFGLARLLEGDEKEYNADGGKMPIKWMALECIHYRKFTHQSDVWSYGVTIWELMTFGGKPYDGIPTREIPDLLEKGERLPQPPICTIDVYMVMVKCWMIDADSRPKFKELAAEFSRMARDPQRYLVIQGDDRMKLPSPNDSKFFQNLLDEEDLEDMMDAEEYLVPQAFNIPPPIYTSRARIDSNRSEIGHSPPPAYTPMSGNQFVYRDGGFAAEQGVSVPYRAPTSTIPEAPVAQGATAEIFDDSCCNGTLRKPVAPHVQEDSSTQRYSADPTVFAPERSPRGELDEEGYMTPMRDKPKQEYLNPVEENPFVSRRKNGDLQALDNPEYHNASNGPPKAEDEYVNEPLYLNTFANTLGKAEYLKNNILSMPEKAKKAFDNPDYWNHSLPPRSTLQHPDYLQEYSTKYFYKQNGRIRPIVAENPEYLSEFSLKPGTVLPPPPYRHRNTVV

In the case of `N#C/C(=C(\N)Sc1ccc(N)cc1)c1ccccc1C(F)(F)F`, the residual activity (usually the signal under treatment as a percentage of the control signal) in assay [1] was 95%; in assay [2], 108%; in assay [3] it was 110%; in assay [4], 105% (inactive); in [5], 109%; in [6] it was 93%. For the same molecule, the residual activity in assay [7] is 92%; in assay [8] it was 96%; in [9], 104%; in assay [10], 99%.

Values taken from ChEMBL document CHEMBL2218924, “A broad activity screen in support of a chemogenomic map for kinase signalling research and drug discovery” (Biochem J, 2013).
